From PubChem BioAssay AID1018 (Sanford-Burnham Center for Chemical Genomics, 2008)
In all, about 200,000 compounds went through this assay and about 15 (0.007%) were called active. The sample holds actives, similar compounds and a random draw of the others, so the mix is not that of the screen. Cut-off read from the data, not from the text of the source: active = displacement above about 50%; inactive = the rest.

What follows are compounds tested against E3 ubiquitin-protein ligase XIAP (Homo sapiens) (UniProt P98170) (assay: XIAP antagonists, biochemical, IAP family, fluorescence polarization (AID 1018)). Conditions: XIAP BIR domain, fluorescence polarization peptide displacement; at 20 µM; stronger effect = higher value.
Sequence of E3 ubiquitin-protein ligase XIAP (Homo sapiens) (P98170 whole entry, looked up, the tested form may be a part): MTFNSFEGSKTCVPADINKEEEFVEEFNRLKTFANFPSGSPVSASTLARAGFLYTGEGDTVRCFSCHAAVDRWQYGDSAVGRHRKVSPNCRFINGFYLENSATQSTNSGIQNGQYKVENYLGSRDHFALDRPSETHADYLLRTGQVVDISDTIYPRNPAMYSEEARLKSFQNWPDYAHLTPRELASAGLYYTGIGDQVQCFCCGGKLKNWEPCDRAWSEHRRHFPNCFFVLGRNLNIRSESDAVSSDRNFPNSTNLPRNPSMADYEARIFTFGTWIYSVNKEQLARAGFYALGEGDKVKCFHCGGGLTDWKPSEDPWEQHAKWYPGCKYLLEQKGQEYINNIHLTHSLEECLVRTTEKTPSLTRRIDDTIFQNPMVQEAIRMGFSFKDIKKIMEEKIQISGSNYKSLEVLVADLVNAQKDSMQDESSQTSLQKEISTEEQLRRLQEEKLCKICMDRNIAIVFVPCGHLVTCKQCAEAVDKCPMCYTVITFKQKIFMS

Row | SMILES | displacement
1 | Cc1ccc(-c2[nH]nc3c2C(c2ccccc2OC(=O)N2CCOCC2)C(C#N)=C(N)O3)cc1 (stereo unspecified) | 1.4% (inactive)
2 | O=C(c1ccc(F)cc1)N1CCCCC(Sc2nnnn2-c2ccccc2)C1=O (stereo unspecified) | -21.1% (inactive)
3 | Cc1sc2ncn(-c3ccccc3)c(=O)c2c1C | 4.2% (inactive)
4 | O=C1c2ccccc2-c2onc3ccc(NCCCn4ccnc4)c1c23 | 70.1% (active)
5 | CC(=O)NC1C(=O)N(CCc2ccccc2)c2ccccc21 (stereo unspecified) | 1.5% (inactive)
6 | O=C(Nc1nnc(Cc2ccc(Cl)cc2)s1)C1CCCO1 (stereo unspecified) | -3.9% (inactive)
7 | CCOC(=O)C1=C(C)NC(=NC)SC1c1ccccc1 (stereo unspecified) | -5% (inactive)
8 | COC(=O)c1cc2n3ccccc3c(C)c(-c3ccccc3)c-2c1C(=O)OC | 72.2% (active)
9 | Nc1nc(-c2ccco2)nn1S(=O)(=O)c1ccc(Cl)cc1 | -2.1% (inactive)
10 | O=[N+]([O-])c1ccccc1OCCCN1CCOCC1 | -4.4% (inactive)
11 | CCOC(=O)Nc1ccc(OC)cc1S(=O)(=O)N1CCCCC1 | -2.5% (inactive)
12 | O=C(CCCOc1ccccc1)Nc1ccc(S(=O)(=O)N2CCOCC2)cc1 | -4.6% (inactive)
13 | CC(=C/c1ccc(C(C)C)cc1)/C=N/NC(=O)c1ccncc1 | -6.3% (inactive)
14 | O=C(COC(=O)CCc1nc2ccccc2s1)Nc1cccc(S(=O)(=O)N2CCOCC2)c1 | -5.8% (inactive)
15 | O=C(NCCCO)c1ccc(CSc2nc3ccccc3[nH]2)cc1 | -4% (inactive)
16 | COc1ccccc1N(C)S(=O)(=O)c1ccc(C(=O)Nc2ccc3nc(C)sc3c2)cc1 | 1.3% (inactive)
17 | CCOC(=O)N1CCN(c2cc(NCCC(=O)O)c3c4c(onc24)-c2ccccc2C3=O)CC1 | 67.3% (active)
18 | CCN(c1ccccc1)S(=O)(=O)c1cc(C(=O)Nc2ccccc2Cl)ccc1F | -5.8% (inactive)
19 | O=C(NC1CCCc2ccccc21)c1ccc(S(=O)(=O)N2CCOCC2)cc1 (stereo unspecified) | -3.4% (inactive)
20 | COc1ccc(C(=O)NC(=S)N2CC(C)OC(C)C2)cc1OC (stereo unspecified) | -1.8% (inactive)
21 | CC(=O)C(C)Oc1cc(C)cc2oc(=O)c(C)c(C)c12 (stereo unspecified) | -5.9% (inactive)
22 | CC(=O)Nc1ccccc1OCC(=O)NCCc1ccc(Cl)cc1Cl | -8.3% (inactive)

Row | SMILES | displacement
23 | CCCCCCCCNC(=O)c1cnsn1 | -0.1% (inactive)
24 | COCCNC(=O)CCSCc1ccccc1F | -1.3% (inactive)
25 | C[N+]1(CC(=O)OCCCc2ccccc2)CCCC1 | -9.6% (inactive)
26 | Cc1onc(-c2c(F)cccc2Cl)c1C(=O)N1CCc2ccccc2C1 | -8.4% (inactive)
27 | CCC(/C=N/NC(=O)C(=O)N/N=C/C(CC)CC)CC | -0.2% (inactive)
28 | Cc1ccc(C(=O)Nc2ncc(C)s2)o1 | -3.4% (inactive)
29 | O=C(COc1ccc(Cl)cc1[N+](=O)[O-])N/N=C/c1cccs1 | -10.2% (inactive)
30 | CC(=O)Nc1cc(C)c(S(C)(=O)=O)c(C)c1 | -8.9% (inactive)
31 | Cc1c(C(=O)C(=O)NCC2CCCO2)c2ccccc2n1C (stereo unspecified) | -2.9% (inactive)
32 | N=C1C(c2ccccc2)=C(O)CN1c1ccccc1N1CCOCC1 | -6.4% (inactive)
33 | CCOC(=O)C1(CC2CC2)CCN(S(=O)(=O)/C=C/c2ccccc2)CC1 | -6.8% (inactive)
34 | Cc1ccc(NC(=O)c2ccc(-n3cncn3)c([N+](=O)[O-])c2)cc1 | -3.6% (inactive)
35 | CC(=O)C1C(c2cccc(F)c2)NC(=O)NC1(O)C(F)(F)F (stereo unspecified) | 0% (inactive)
36 | CS(=O)(=O)N(CC(=O)Nc1ccc2c(c1)OCO2)c1ccccc1 | 0.9% (inactive)
37 | O=C(Cn1cc(CCO)nn1)N1CCNCC1 | -26.3% (inactive)
38 | CC(=O)Nc1ccc(NC(=O)C(C)c2cccc(C(=O)c3ccccc3)c2)cc1 (stereo unspecified) | 2.4% (inactive)
39 | COc1cc(OC)c(C(=O)NCC(c2cccs2)N(C)C)cc1OC (stereo unspecified) | -4.3% (inactive)
40 | Cc1ccc(Cn2nnc3c(=O)[nH]c(C4CCN(S(=O)(=O)c5ccccc5)CC4)nc32)cc1 | -5.4% (inactive)
41 | COc1ccc(CN2C(=O)c3cccnc3C2Nc2ccc(OC)c(Cl)c2)cc1 (stereo unspecified) | -2% (inactive)
42 | CCOC(=O)c1c(C)[nH]c(C)c1C(=O)CSc1nnc(-c2ccncc2)n1C | -0.3% (inactive)
43 | Cc1ccc(C2NC(=O)NC3=C2CCc2ccccc23)cc1 (stereo unspecified) | -5.1% (inactive)
44 | O=C(Nc1ccccc1C(F)(F)F)NC1CCCCC1 | -2.8% (inactive)

Row | SMILES | displacement
45 | O=C(O)/C=C\C(=O)NCc1cccnc1 | -9.2% (inactive)
46 | CCC(C)NC(=O)Cc1c(OC)ccc2cc(Br)ccc12 (stereo unspecified) | -4.6% (inactive)
47 | COc1ccc(NC(=O)c2cc(OC)c(OC)cc2OC)c(S(=O)(=O)N2CCOCC2)c1 | -3.3% (inactive)
48 | COc1ccccc1NCCC#N | -1.4% (inactive)
49 | C=CCSc1nnc(-c2ccccc2NC(=O)CC)c(=O)[nH]1 | -1.1% (inactive)
50 | COC(=O)C(NNc1ccccc1C)(NC(=O)c1ccc(F)cc1)C(F)(F)F (stereo unspecified) | -3.9% (inactive)
51 | O=c1c(Cc2ccc(F)cc2)c(O)ccn1CCc1ccccn1 | -4.4% (inactive)
52 | Cc1ccc(C)c(NC(=S)N(C)CCO)c1 | -3.7% (inactive)
53 | CCOC(=O)c1c(C(=O)OCC)c(C)n(N2C(=O)CSC2=S)c1C | -39.5% (inactive)
54 | CCN1/C(=C/c2ccc3cc(C)ccc3[n+]2CC)Sc2ccccc21 | -5.1% (inactive)
55 | O=C(CN1CCOCC1)N1CCN(S(=O)(=O)c2ccccc2)C1c1ccccc1 (stereo unspecified) | -3.4% (inactive)
56 | O=C(O)CCc1nc(-c2ccc(Cl)cc2)no1 | -3.7% (inactive)
57 | O=C(O)CCCc1nc(-c2ccc(Cl)cc2)no1 | 70.8% (active)
58 | O=C1c2ccccc2-c2onc3ccc(N4CCCC4)c1c23 | -14.9% (inactive)
59 | O=C(CCCC(=O)OCC(Cl)=C(Cl)Cl)Nc1cccc(F)c1 | -3.5% (inactive)
60 | CCOc1ccccc1NC(=O)c1nc[nH]c1C(=O)Nc1ccccc1OCC | -4.1% (inactive)
61 | Cc1ccc(Sc2nc(C)cc(C)c2S(C)(=O)=O)cc1 | -4.9% (inactive)
62 | Cc1ccc(CNC(=O)Cn2cc(C(F)(F)F)ccc2=O)cc1 | -2.9% (inactive)
63 | Cn1nccc1C(=O)Nn1cnnc1 | 1.6% (inactive)
64 | COC(=O)c1cc2c(-c3ccccc3)c(C)c3ccccn3c-2c1C(=O)OC | 26% (inactive)
65 | O=C(COc1cccc(NC(=O)c2cccc([N+](=O)[O-])c2)c1)c1ccc(Br)cc1 | -6.2% (inactive)
66 | Cc1ccc(Cn2nnc3c(=O)[nH]c(C4CCN(S(=O)(=O)c5ccc(C)cc5)CC4)nc32)cc1 | -2% (inactive)
